Hits are enriched below; roughly 7.1% of the tested compounds scored in any of these assays.
LASV entry inh – blocks Lassa virus binding or cell entry. Lassa virus pseudotyped entry inhibition, cell-based qHTS. Potency, µM (top dose mostly 49.2 µM), for inactives: at the highest dose activity change, negative = inhibition, actives largely listed as inhibitors. 18,000 tested, 4.1% active
MARV entry inh – inhibitors of Marburg virus binding or entry into cells; Marburg virus pseudotype entry/binding inhibition, cell-based; Potency, µM (doses to about 49.2 µM), for inactives: at the top dose activity change, negative = inhibition, hits mostly inhibitors; AID 720532; 18,000 tested, 6.5% active
The depositor's hits bear a star; ? = inconclusive; . = no result shown; ! = a repeat was not active; [ ] = dose if it differs, or a comment. Calls follow the shape of the full dose curve; tested in HEK293 cells. % is scaled to controls: 0 for no effect and ±100 for the full control effect; potency is read from the fitted curve at half-maximal effect.

SMILES	LASV entry inh	MARV entry inh
CC(C)(C)c1ccc(C(O)CCCN2CCC(C(O)(c3ccccc3)c3ccccc3)CC2)cc1 (centres undefined)	15.8µM*	?
C=CCO[C@@H]1C=C[C@@H](c2ccccc2)O[C@@H]1COC	3.6%[8.59 µM]	18.3%[8.59 µM]
CC(C)(C)n1nc(-c2ccc(Cl)cc2)c2c(N)ncnc21	6.0%	39.0%
Clc1ccccc1CNCC1CCC(CNCc2ccccc2Cl)CC1 (centres undefined)	20µM*	6.31µM*
CCCCN(CCCC)Cc1cc(=O)oc2cc(C)cc(C)c12	6.0%	-25.4%
CCOC(=O)C1(C(=O)OCC)Cc2ccc(C(C)=O)cc2C1	.	-19.9%[8.59 µM]
COC(=O)C1=C(C)N(CCC(C)O[Si](C)(C)C(C)(C)C)C(=O)N(C(C)=O)C1c1ccccc1 (centres undefined)	2.9%[8.59 µM]	7.2%[8.59 µM]
Cc1cc(=O)oc2cc(OCc3cn(CC(=O)c4ccc(O)cc4)nn3)ccc12	12.4%	22.3%
O=C1C[C@@H](c2ccc(O)c(O)c2)Oc2c1ccc(O[C@@H]1O[C@H](CO)[C@@H](O)[C@H](O)[C@H]1O)c2O	-0.6%	?
CCN1CCCC1CNC(=O)c1cnn(-c2nccc(-c3cc4ccccc4o3)n2)c1C1CC1 (centres undefined)	-17.5%	?
CC1=C[C@@H](COc2ccccc2)O[C@@]2(C1)C(=O)N(Cc1ccccc1)c1ccccc12	7.4%[8.59 µM]	?
C=CCOC(=O)N[C@@H](c1cccc(OC)c1)[C@@H](C)C=CCC(=O)O	14.4%[8.59 µM]	6.7%[8.59 µM]
Brc1c(Br)c(Br)c2[nH]cnc2c1Br	8.6%	-22.0%
COc1ccc2c(c1)[C@@H](NC(=O)C(F)(F)F)C1CCCCC21c1ccccc1 (some centres undefined)	4.6%[8.59 µM]	-4.1%[8.59 µM]
CC1(C)C(=O)C=C[C@@]2(C)C1C=C[C@@]1(C)C2CC[C@@]2(C)C(c3ccoc3)OC(=O)C3OC312 (some centres undefined)	?	7.94µM*
COC(=O)C1=C[C@@]2(c3ccc(OC)cc3[C@@H](OC)[C@@H]2C)[C@@H]2C=C[C@@H]1C2	18.1%[8.59 µM]	49.7%[8.59 µM]
COc1ccccc1N1CCNCC1	1.3%	-7.7%
Cc1cc2c(c(=O)o1)[C@H]1O[C@](c3ccsc3)(Cc3c1ccc1ccccc31)O2	13.2%[8.59 µM]	?
COCCNc1nc(-c2ccc(N(C)C)cc2)nc2ccccc12	4.0%	?
C=CC[C@@H]1C=C[C@@H](OC(=O)OCC)[C@@H](COC(=O)OCC)O1	-9.0%[8.59 µM]	17.4%[8.59 µM]
C=C(C)[C@]12C[C@@H](C)[C@@]34OC(Cc5ccccc5)(O[C@@H]1[C@@H]3C=C(COC(=O)Cc1cc(I)c(O)c(OC)c1)C[C@]1(O)C(=O)C(C)=C[C@@H]41)O2	17.8µM*	12.6µM*
COC(=O)CC=C[C@@H](C)[C@H](O)c1ccccc1Br	-19.4%[8.59 µM]	-21.6%[8.59 µM]
COc1ccc(/C=C/C(=O)O)cc1OC	35.0%	11.3%
O=C(NC[C@@H]1CCCN2CCCC[C@H]12)c1cnn(-c2nccc(-c3cc4ccccc4o3)n2)c1C1CC1	?	11.2µM*
COc1ccc(Nc2ncc(-c3ccccc3)o2)cc1OC	.	-31.0%
SMILES	LASV entry inh	MARV entry inh
Oc1cc(-c2nc3ccccc3s2)cc2c1OCCN(Cc1cccn1-c1nccs1)C2	-23.4%	-8.6%
COC1=C(C(=O)c2ccccc2)C(=O)[C@@]2(CC=C(C)C)CC(C#N)C[C@@]1(CC=C(C)C)C2=O (some centres undefined)	?	-16.4%[8.59 µM]
CC(C)n1nc(-c2cc3cc(O)ccc3[nH]2)c2c(N)ncnc21	3.98µM*	3.55µM*
CCn1c(-c2nonc2N)nc2c(C#CC(C)(C)O)nc(OCCNC)cc21	.	12.5µM*
C=CC[C@](C)(O)c1ccccc1	0.75µM*!	-14.9%
Fc1ccccc1-c1nc(-c2ccccc2)oc1NCc1ccccc1	-31.6%[8.59 µM]	0.7%[8.59 µM]
Cc1c(N)nc([C@H](CC(N)=O)NC[C@H](N)C(N)=O)nc1C(=O)N[C@H](C(=O)N[C@H](C)[C@@H](O)[C@H](C)C(=O)N[C@H](C(=O)NCCc1nc(-c2nc(C(=O)NCCCCN=C(N)N)cs2)cs1)[C@@H](C)O)[C@@H](O[C@@H]1O[C@@H](CO)[C@@H](O)[C@H](O)[C@@H]1O[C@H]1O[C@H](CO)[C@@H](O)[C@H](OC(N)=O)[C@@H]1O)c1cnc[nH]1	3.16µM*	3.98µM*
Clc1ccc(Cn2c(CN3CCCC3)nc3ccccc32)cc1	3.7%[17.8 µM]	-18.5%[17.8 µM]
N#Cc1ccc2c(c1)C[C@]1(CCCCN3C(=O)c4ccccc4C3=O)Oc3c(c(=O)oc4ccc(F)cc34)[C@@H]2O1	-23.8%[8.59 µM]	-26.1%[8.59 µM]
COc1ccc(C(=O)OC2C[C@H]3CC[C@@H](C2)N3C)cc1OC (some centres undefined)	8.5%[17.8 µM]	-20.3%[17.8 µM]
CC(=CC[Si](C)(C)C)CCC=O	.	-25.1%[8.59 µM]
O=C(NCC1CC1)c1ccc(-c2cccc(C(=O)NC3CC3)c2)cc1	36.4%	35.7%
O[C@H]1C[C@H](c2ccc(Cl)cc2)N(Cc2cccs2)C[C@H]1n1cc(C2CC2)nn1	-5.0%	?
Cc1noc(C)c1-c1nc(N2CCOCC2)c2ccccc2n1	-2.0%	4.6%
CCN(CC)CCOC(=O)C(Cc1cccc2ccccc12)CC1CCCO1 (centres undefined)	?	10µM*
CN1CCC(=C2c3ccccc3CC(=O)c3sccc32)CC1	?	7.08µM*!
COc1cccc(-n2ncc3c(NN=Cc4ccc(C(=O)NCCN(C)C)cc4)ncnc32)c1	10.5%	9.96µM*
CC[C@H]1[C@@H]2C=C[C@@H]3[C@H]4C/C=C\C(=O)NCCC[C@@H]5NC(=O)C(=C5O)C(=O)CC[C@@H]4C[C@@H]3[C@H]2C[C@H]1C	28.2µM*	14.1µM*
COc1cccc(C=NNc2ncnc3c2cnn3-c2cccc(OC)c2)c1	-44.9%	-18.9%
CCCCCCCCN=C(N)c1ccc(C(=O)OCC2CCCCC2)cc1	12.6µM*	2.82µM*

Screening results from PubChem.
